Experimental findings from ChEMBL document CHEMBL4513146, “CO-ADD screening of Karazin Kharkiv National University (Ukraine) compounds” are described below.

As a reminder, the Inhibition is the drop in the measured response relative to a control, in per cent.

Results with a measured potency or affinity are listed apart.

In one assay the test system is Klebsiella pneumoniae. As to conditions: Concentration 32 ug.mL-1;; ASSAY_TEST Inhibition of Bacterial Growth; detection method Absorption (OD600); MEDIA CAMHB; plate type 384well; NBS; CORNING #3640; time 18 hr.
As to `Cc1ccc(-c2ccc3nn(CC(=O)Nc4cccc(Cl)c4)c(=O)n3n2)cc1C`, the Inhibition came to 4.06%.
`COc1ccccc1NC(=O)Cn1nc2c3cc(-c4ccc(C)c(C)c4)nn3ccn2c1=O`: the Inhibition is 17.54%.
Still for that read-out and setting: in the case of `CN(C(=O)Cn1nc2nc(Nc3ccc(F)cc3)ccn2c1=O)c1ccccc1` it was 8.25%.
Still for that read-out and setting: in the case of `COc1ccccc1NC(=O)Cn1nc2c(Sc3ccccc3)nccn2c1=O` it was -2.04%; in that of `O=C(CSc1nnc2c(=O)n(-c3ccc(F)cc3)ccn12)N1CCN(c2ccccc2F)CC1`, -3.8%; in that of `Cc1ccc(-n2ccn3c(=O)n(Cc4ccccc4Cl)nc3c2=O)cc1C`, 4.31%.
On the same count and under the same terms, the result for `C=Cc1ccc(CSc2nnc3c(=O)n(-c4cccc(OC)c4)ccn23)cc1` reads 9.99%; that for `COc1ccc(Cl)cc1NC(=O)Cn1nc2c3cc(-c4ccc(C)c(C)c4)nn3ccn2c1=O`, -20.97%; that for `COc1cccc(-c2noc(Cn3nc4ccc(-c5ccc(C)c(C)c5)nn4c3=O)n2)c1OC`, 9.19%.
In the case of `COC(=O)c1cccc(NC(=O)Cn2nc3ccc(-c4ccccc4)nn3c2=O)c1`, the Inhibition is reported as -4.82%.
Same read-out and setting: in the case of `COc1ccc(-c2cc3c4nn(CC(=O)Nc5cc(OC)ccc5OC)c(=O)n4ccn3n2)cc1` it was 11.83%; in that of `CCOc1ccc(-n2ccn3c(SC(C)C(=O)Nc4ccc5c(c4)OCCO5)nnc3c2=O)cc1` (stereo unspecified), 14.39%; in that of `CCCN(C)c1nccn2c(=O)n(CC(=O)Nc3ccc(Br)cc3)nc12`, 7.69%.
On the same count and under the same terms, the result for `CC(C)c1ccc(N(Cc2ccc(Cl)cc2)S(=O)(=O)c2cccn3cnnc23)cc1` reads 9.01%; that for `O=C(Cn1nc2ccc(Sc3ccccc3)nn2c1=O)N1CCN(c2ccc(F)cc2)CC1`, 5.94%; that for `COc1ccccc1-n1ccn2c(SCC(=O)Nc3ccc(C)cc3C)nnc2c1=O`, 11.64%.
Same read-out and setting: the result for `CCCn1c(=O)c2sccc2n2c(=O)n(Cc3ccc(Cl)cc3)nc12` reads 4.43%.
Take `CCCCN(C)c1ccc2nnc(CCc3nc(-c4cc(OC)cc(OC)c4)no3)n2n1`: the Inhibition is 6.4%.
Same read-out and setting: in the case of `Cc1cc(C)cc(N(Cc2ccc(F)cc2)S(=O)(=O)c2cccn3cnnc23)c1` it was 7.95%; in that of `COc1cc(OC)c(NC(=O)Cn2nc3c(N4CCOCC4)nccn3c2=O)cc1Cl`, 1.91%; in that of `COc1cccc(Sc2nc3ccccc3n3c(=O)n(CC(=O)Nc4ccccc4)nc23)c1`, 3.34%.
Same read-out and setting: in the case of `O=C(CSc1nc2ccccc2n2cnnc12)NCc1ccccc1Cl` it was 2.85%; in that of `O=C(CCc1nnc2c(N3CCCCC3)nc3ccccc3n12)NCc1ccc(Br)cc1`, 7.61%.
As to `COc1ccc(-c2cc3c4nnc(SCC(=O)Nc5ccccc5F)n4ccn3n2)cc1`, the Inhibition turned out to be 6.81%.
On to `CCc1ccc(Cn2c(=O)c3sccc3n3c(=O)n(Cc4c(F)cccc4Cl)nc23)cc1`, for which the Inhibition is 5.71%.
`Cc1ccc(Sc2ccc3nn(CC(=O)Nc4ccc(Br)c(C)c4)c(=O)n3n2)cc1`: the Inhibition stood at 2.67%.

In a further assay the test system is Candida albicans. The settings on record: Concentration 32 ug.mL-1; ASSAY_TEST Inhibition of Fungal Growth; detection method Absorption (OD530).
Turning to `CC1CCc2c(sc3ncn4c(=O)n(CC(=O)Nc5ccc6c(c5)CCC6)nc4c23)C1` (stereo unspecified), the Inhibition came out at 4.62%.
Consider `COc1ccc(NC(=O)Cn2nc3c(Oc4ccccc4)nccn3c2=O)cc1`, for which the Inhibition is given as 3.81%.
On the same count and under the same terms, in the case of `COc1cccc(-n2ccn3c(SCc4cccc(C(F)(F)F)c4)nnc3c2=O)c1` it was 12.49%.
The same measure, in the same setting: in the case of `COc1ccc(-c2cc3c4nnc(SCC(=O)Nc5ccc(C)cc5Cl)n4ccn3n2)cc1` it was 0.54%; in that of `Cc1ccc(C)c(CSc2nnc3c(=O)n(-c4ccc(F)c(F)c4)ccn23)c1`, 0.45%.
Take `CCCc1nnc2c(=O)n(CC(=O)Nc3ccc(C(C)=O)cc3)c3ccccc3n12`: the Inhibition is given as -1.78%.
For the molecule `Cc1ccc(CN(c2cc(C)cc(C)c2)S(=O)(=O)c2cccn3c(C)nnc23)cc1`, the Inhibition is reported as -0.03%.
With `COc1ccc(NC(=O)Cn2nc3ccc(SC4CCCCC4)nn3c2=O)cc1OC`, the Inhibition amounted to 4.98%.
Same read-out and setting: in the case of `COc1ccccc1N1CCN(C(=O)CSc2nc3ccccc3n3c(C(C)C)nnc23)CC1` it was -2.8%.
Take `CCc1cccc(NC(=O)Cn2nc3c(SCc4ccc(Cl)cc4)nccn3c2=O)c1`: the Inhibition was found to be 22.52%.
Still for that read-out and setting: in the case of `COc1ccc(OC)c(NC(=O)Cn2nc3c4cc(-c5ccc(C)c(C)c5)nn4ccn3c2=O)c1` it was 5.32%; in that of `Cc1ccc(CN(c2ccccc2)S(=O)(=O)c2ccc3nncn3c2)cc1`, -3.84%; in that of `O=C(Cn1nc2c(Oc3ccccc3)nccn2c1=O)Nc1ccc(F)cc1F`, -1.91%.
On to `CCCCOc1ccc(-c2cc3c4nnc(SCC(=O)Nc5ccc(Cl)cc5)n4ccn3n2)cc1`, for which the Inhibition is recorded as 2.71%.
Still for that read-out and setting: in the case of `Cc1ccc(-c2ccc3nn(CC(=O)Nc4cccc(Cl)c4)c(=O)n3n2)cc1C` it was 0.61%.
In the case of `COc1ccccc1NC(=O)Cn1nc2c3cc(-c4ccc(C)c(C)c4)nn3ccn2c1=O`, the Inhibition is listed as -1.16%.
In the case of `CN(C(=O)Cn1nc2nc(Nc3ccc(F)cc3)ccn2c1=O)c1ccccc1`, the Inhibition is 3.9%.
Still for that read-out and setting: the result for `COc1ccccc1NC(=O)Cn1nc2c(Sc3ccccc3)nccn2c1=O` reads 1.31%; that for `O=C(CSc1nnc2c(=O)n(-c3ccc(F)cc3)ccn12)N1CCN(c2ccccc2F)CC1`, 5.18%.
Still for that read-out and setting: in the case of `Cc1ccc(-n2ccn3c(=O)n(Cc4ccccc4Cl)nc3c2=O)cc1C` it was 3.38%; in that of `C=Cc1ccc(CSc2nnc3c(=O)n(-c4cccc(OC)c4)ccn23)cc1`, 4.25%.
In the case of `COc1ccc(Cl)cc1NC(=O)Cn1nc2c3cc(-c4ccc(C)c(C)c4)nn3ccn2c1=O`, the Inhibition is 12.28%.
On the same count and under the same terms, the result for `COc1cccc(-c2noc(Cn3nc4ccc(-c5ccc(C)c(C)c5)nn4c3=O)n2)c1OC` reads -0.69%.
Still for that read-out and setting: in the case of `COC(=O)c1cccc(NC(=O)Cn2nc3ccc(-c4ccccc4)nn3c2=O)c1` it was 4.96%; in that of `COc1ccc(-c2cc3c4nn(CC(=O)Nc5cc(OC)ccc5OC)c(=O)n4ccn3n2)cc1`, 1.43%.
As to `CCOc1ccc(-n2ccn3c(SC(C)C(=O)Nc4ccc5c(c4)OCCO5)nnc3c2=O)cc1` (stereo unspecified), the Inhibition is recorded as 0.98%.
The same measure, in the same setting: in the case of `CCCN(C)c1nccn2c(=O)n(CC(=O)Nc3ccc(Br)cc3)nc12` it was 3.8%; in that of `CC(C)c1ccc(N(Cc2ccc(Cl)cc2)S(=O)(=O)c2cccn3cnnc23)cc1`, 2.08%.
Regarding `O=C(Cn1nc2ccc(Sc3ccccc3)nn2c1=O)N1CCN(c2ccc(F)cc2)CC1`, the Inhibition worked out at 0.64%.
For the molecule `COc1ccccc1-n1ccn2c(SCC(=O)Nc3ccc(C)cc3C)nnc2c1=O`, the Inhibition came to 2.45%.
For the molecule `CCCn1c(=O)c2sccc2n2c(=O)n(Cc3ccc(Cl)cc3)nc12`, the Inhibition was 0.41%.
The same measure, in the same setting: the result for `CCCCN(C)c1ccc2nnc(CCc3nc(-c4cc(OC)cc(OC)c4)no3)n2n1` reads 9.61%; that for `Cc1cc(C)cc(N(Cc2ccc(F)cc2)S(=O)(=O)c2cccn3cnnc23)c1`, 1.02%.
For the molecule `COc1cc(OC)c(NC(=O)Cn2nc3c(N4CCOCC4)nccn3c2=O)cc1Cl`, the Inhibition was found to be 3.65%.
As for `COc1cccc(Sc2nc3ccccc3n3c(=O)n(CC(=O)Nc4ccccc4)nc23)c1`, the Inhibition is listed as 1.24%.
On the same count and under the same terms, the result for `O=C(CSc1nc2ccccc2n2cnnc12)NCc1ccccc1Cl` reads 0.3%.
Take `O=C(CCc1nnc2c(N3CCCCC3)nc3ccccc3n12)NCc1ccc(Br)cc1`: the Inhibition is 2.54%.
As to `COc1ccc(-c2cc3c4nnc(SCC(=O)Nc5ccccc5F)n4ccn3n2)cc1`, the Inhibition was -0.08%.
With `CCc1ccc(Cn2c(=O)c3sccc3n3c(=O)n(Cc4c(F)cccc4Cl)nc23)cc1`, the Inhibition is listed as 1.83%.
Same read-out and setting: the result for `Cc1ccc(Sc2ccc3nn(CC(=O)Nc4ccc(Br)c(C)c4)c(=O)n3n2)cc1` reads 11.69%.
